# Reference: PubChem BioAssay (NCATS)
# Records with an inconclusive call do not appear. Calls of active or inactive are those of the source. The call rests on the fitted dose curve; in most records, active means well fitted cell-killing curve with a large enough effect; inconclusive means small, poorly fitted or top-dose-only effect; inactive means flat fitted curve, though single readings scatter.
# Test: Cell Viability - LYMP2-020 (AID 986);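 further: cells exposed to compound for 24 h at 37 °C; plate controls were DMSO only for no effect and tetraoctylammonium bromide at 92 µM for full effect; nearly all actives have a fitted effect of over 55% in size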
# Details: series mostly up to 92.2 µM; activity change, negative = viability loss: at the top concentration
# Excerpt: NIH Chemical Genomics Center [NCGC]
# NIH Molecular Libraries Screening Centers Network [MLSCN]
# National Institutes of Environmental Health Sciences [NIEHS]
# National Toxicology Program [NTP]
# We have developed a 1536-well cell-based assay for quantitative high throughput screening (qHTS) against a number of cell lines to determine in vitro cytotoxicity of small molecules. This particular assay uses a human lymphoblastoid cell line (LYMP2-020) purchased from Coriell Institute for Medical Research.
# NCGC Assay Protocol Summary:
# The CellTiter-Glo luminescent cell viability assay (Promega) is a homogeneous method to measure the number of viable cells in culture. The end point readout of this assay is based on quantitation of intracellular ATP, an indicator of metabolic activity, using the luciferase reaction. Luciferase catalyzes the oxidation of beetle Luciferin to oxyluciferin and light in the presence of ATP. The luminescent signal is proportional to amount of ATP present.
# Using the CellTiter-Glo luminescent cell viability assay, the amount of cellular ATP was measured in the lymphoblastoid cell line with complete culture medium following compound treatment for 24 hours. The assay was performed in opaque white Kalypsys 1536-well plates. In the screen, tetraoctylammonium bromide was used as positive control. Library compounds were measured for their ability to cause acute toxicity in the cell line, as reflected by a decrease in intracellular ATP levels, in a concentration-dependent manner. […] AC50 values were determined from concentration-response data modeled with the standard Hill equation.
# qHTS protocol for CellTiter Glo lymphoblastoid cellular assay
# [Step] [Parameter] [Value] [Description]
# 1. Reagent; 5 uL; 2500 lymphoblastoid cells/well
# 2. Time; 5 hr; 37 C incubation
# 4. Controls; 23 nL; Tetraoctylammonium bromide 6.4pM to 92 uM
# 5. Time; 24 hr; 37 C incubation
# 6. Reagent; 5 uL; CellTiter Glo reagent
# 7. Time; 30 min; Room Temperature
# 8. Detection; Luminescence; Viewlux plate reader
# Keywords: cell viability, cytotoxicity, lymphoblastoid cell line, luminescence, NTPHTS, NTPHTS_NCGC, NIEHS, DSSTox, MLSMR, MLSCN, NIH Roadmap, qHTS, NCGC
row,Compound,"activity change, negative = viability loss"
1,CCN(Cc1ccccc1)c1ccccc1,5.27% (inactive)
2,O=C(O)c1ccccc1Cl,-0.353% (inactive)
3,Cc1cc(C(=O)O)ccc1[N+](=O)[O-],-9.35% (inactive)
4,CC1CCC2CC1C2(C)C (stereo not given),-8.7% (inactive)
5,CCNc1ccccc1,-3.53% (inactive)
6,c1ccc(Nc2ccccc2)cc1,2.46% (inactive)
7,O=C(O)c1ccc(Cl)c(Cl)c1,6.86% (inactive)
8,FC(F)(F)c1ccccc1Cl,7.66% (inactive)
9,CC(C)(c1cc(Br)c(OCC(Br)CBr)c(Br)c1)c1cc(Br)c(OCC(Br)CBr)c(Br)c1 (stereo not given),-10.4% (inactive)
10,Cc1cc(C2(c3cc(C)c(O)cc3C)OS(=O)(=O)c3ccccc32)c(C)cc1O,-15.2% (inactive)
11,Cc1ccc2ncccc2c1,-3.41% (inactive)
12,CC(=O)C1(C)CC2=C(CCCC2(C)C)CC1C (stereo not given),-9.83% (inactive)
13,O=[N+]([O-])c1cccc(Cl)c1,-17.5% (inactive)
14,C1CCOC1,0.465% (inactive)
15,Cc1ccc(C)cc1,-10.6% (inactive)
16,CO[Si](CCCNCCC[Si](OC)(OC)OC)(OC)OC,0.784% (inactive)
17,CC(=O)Nc1ccccc1C,-1.78% (inactive)
18,C=C(C)C(=O)OCCCCCC,7% (inactive)
19,CSCCC=O,-12.5% (inactive)
20,CC(C)Cc1nccs1,3.91% (inactive)

row,Compound,"activity change, negative = viability loss"
1,C=C(C)C(N)=O,-9.46% (inactive)
2,O=C(Cl)c1ccccc1[N+](=O)[O-],-13.5% (inactive)
3,Cc1ccc(CO)cc1,-6.89% (inactive)
4,CCCCC(=O)N(C)C,-16.6% (inactive)
5,COC(=O)CCCC(=O)OC,3.98% (inactive)
6,O=C(O)CN(CC(=O)O)CC(=O)O,2.94% (inactive)
7,OCCO,9.3% (inactive)
8,CC(C)C=O,-4.7% (inactive)
9,CCNc1cc(O)ccc1C,-10.8% (inactive)
10,C=Cc1ccc(C=C)cc1,-6.71% (inactive)
11,CN(C)c1cccc(O)c1,-7.2% (inactive)
12,O=C1CCCCC1,-0.991% (inactive)
13,C/C(C=O)=C/c1ccccc1,2.28% (inactive)
14,CCOCCO,4.57% (inactive)
15,O=[N+]([O-])c1ccc(NCCO)c(OCCO)c1,10.5% (inactive)
16,Cc1ccccc1C(=O)O,-3.5% (inactive)
17,CC(=O)Nc1ccc(N)cc1,5% (inactive)
18,Cc1ccco1,6.04% (inactive)
19,CC(=O)c1cccc([N+](=O)[O-])c1,1.13% (inactive)
20,ON=C1CCCCC1,-10% (inactive)
